# From PubChem BioAssay
# A number with no mark means an inactive call. How the calls were made is not given here.
# Target: Pantothenate synthetase (Mycobacterium tuberculosis (strain ATCC 25618 / H37Rv)) (UniProt P9WIL5)
# Experiment: Recombinant Mtb pantothenate synthetase (PanC) inhibitors, coupled enzyme, confirmatory (AID 375);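 further: 0% = full reaction with vehicle and 100% = no enzyme background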
# Details: coupled enzyme assay; at 10 µM, stronger effect = higher value
# Chain of Pantothenate synthetase (Mycobacterium tuberculosis (strain ATCC 25618 / H37Rv)) (P9WIL5 whole entry, looked up): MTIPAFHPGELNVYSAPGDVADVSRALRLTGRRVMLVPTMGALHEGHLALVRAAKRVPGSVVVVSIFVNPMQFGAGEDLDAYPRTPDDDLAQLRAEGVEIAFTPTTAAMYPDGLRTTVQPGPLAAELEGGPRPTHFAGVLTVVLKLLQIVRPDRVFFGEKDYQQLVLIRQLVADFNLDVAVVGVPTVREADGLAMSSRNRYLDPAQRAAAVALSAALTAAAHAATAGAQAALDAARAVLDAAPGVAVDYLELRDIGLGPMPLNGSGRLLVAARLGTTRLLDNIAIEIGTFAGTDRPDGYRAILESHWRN
row,SMILES,inhibition [%]
1,O=C1CC(c2cccc(Cl)c2)Cc2nc(N3CCN(c4ccccc4)CC3)ncc21 (stereo not given),0
2,Clc1ccc(Cn2c(CN3CCCC3)nc3ccccc32)cc1,8
3,COc1cccc(C(=O)OCn2nnc3ccccc3c2=O)c1OC,0
4,COc1ccc(S(=O)(=O)Cc2ccc(C(=O)N3CCOCC3)o2)cc1,7
5,Cc1ccc2c(c1)-c1c(cnn1CC(=O)NC(C)CCc1ccco1)CO2 (stereo not given),0
6,CCc1ccc2[nH]c(=O)c(C(c3nnnn3CC3CCCO3)N3CCN4CCCC4C3)cc2c1 (stereo not given),4
7,CCOC(=O)N1CCN(C(=O)COc2ccc(S(=O)(=O)NC3CCCCC3)cc2C)CC1,2
8,Cc1ccc(F)cc1NC(=O)C1CCCN(c2ncccn2)C1 (stereo not given),7
9,O=c1[nH]c2cccnc2n1Cc1ccco1,0
10,CN1C(=O)c2oc3ccccc3c(=O)c2C1c1ccccn1 (stereo not given),0
11,COc1cc2c(C)nc(C)c(C#N)c2cc1OC,0
12,Cc1cc(=O)[nH]c(SCc2nc3ncccn3c2Br)n1,11
13,COc1ccc(N2CCN(c3ccc(NC(=O)C4CCCCC4)cc3C#N)CC2)cc1,0
14,O=C(Nc1ccccn1)NC(C(F)(F)F)C(F)(F)F,0
15,COC(=O)C(F)(F)Sc1c(C)[nH]c2ccccc12,3
16,O=C(CSc1ncnc2c1oc1ccccc12)Nc1ccccc1C(F)(F)F,0
17,O=c1cc(-c2ccccc2)[nH]c2nc3ccccc3n12,0
18,CC(=O)Oc1ccc(-c2ccc(C(=O)O)cc2)cc1,4
19,CC(C)Cc1nnc(NS(=O)(=O)c2ccc(Cl)cc2)s1,0
20,COc1ccc(C2C(C#N)=C(C)NC3=C2C(=O)CC(C)(C)C3)c(OC)c1 (stereo not given),0

row,SMILES,inhibition [%]
1,CC1(C)CC(=O)C(C=NCc2ccc3c(c2)OCO3)=C(O)C1,5
2,Cc1nc(NCc2ccccn2)c2ccccc2n1,7
3,CC(C(=O)Nc1ccccc1-c1ccccc1)N1CCN(C(=O)c2ccco2)CC1 (stereo not given),0
4,COCC(C)NC(=O)NC(=O)c1ccc(Cl)cc1 (stereo not given),0
5,Cn1nnnc1SCC(=O)N1CCN(c2ccccc2)CC1,0
6,O=C(NC1CC1)c1ccc(S(=O)(=O)NCC2CCCCC2)cc1,0
7,CC(=O)N(c1ccc(N(C(C)=O)S(=O)(=O)c2cccs2)cc1)S(=O)(=O)c1cccs1,0
8,CCCOc1ccc([C@@H]2C3CN(C(=O)OCC)CC=C3C(C#N)=C(N)C2(C#N)C#N)cc1OC (stereo not given in full),1
9,c1ccc2c(-c3nc(C4CCCCC4)no3)cc(-c3ccncc3)nc2c1,1
10,CCOC(=O)c1sc(NC(=O)c2noc3c2CCCC3)c(C(=O)OCC)c1C,0
11,Fc1ccc(C(c2nnnn2Cc2ccco2)N2CCN(C3CCCCC3)CC2)cc1 (stereo not given),0
12,CCOc1ccccc1N1CCN(c2nc(N)c(C#N)c(CC#N)c2C#N)CC1,0
13,Cc1ccc(-n2ncc3c(=O)n(CC(=O)NC4CCCCC4)cnc32)cc1C,12
14,N#CC1=C(N)OC2=C(C(=O)CCC2)C1CCc1ccccc1 (stereo not given),1
15,CCc1nnc(NC(=O)OCc2ccccc2)s1,0
16,COC(=O)CN1C(=O)C(O)(CC(=O)c2ccc(C)cc2)c2cc(Br)ccc21 (stereo not given),2
17,COc1ccccc1Nc1nc(N)nc(CSc2nccc(C)n2)n1,0
18,CCOc1ccccc1N(C(=O)c1ccco1)C(C(=O)NC1CCCC1)c1cccnc1 (stereo not given),0
19,CN(CC(=O)N1CCN(C2CCCCC2)CC1)S(=O)(=O)c1cccc2nsnc12,8
20,CSCCC(C(=O)Nc1ccc2c(c1)OCO2)N1C(=O)c2ccccc2C1=O (stereo not given),0
